# The supplement of paper PMC11219838
# Test system: Caenorhabditis elegans dauer (daf-2(e1370))
# Assay: proportion of mobile C. elegans dauer larvae relative to DMSO control (fraction of DMSO control); higher = more viable, less nematicidal, active = 0.63 or less; extreme values may be limits of the assay
# Settings: 60 µM; 5 days; temperature: 20 °C
# Protocol: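 DODA library (846 commercial 1,3,4- and 1,2,4-oxadiazole compounds plus commercial nematicide controls) screened at a single dose of 60 µM (0.6% DMSO) in 96-well plates, two biological replicates. Read-outs: C. elegans N2 L1 survival/reproduction score at day 6, 20 °C (0: 0-10 worms, 1: 11-20, 2: 21-50, 3: >50, 4: overgrown/starved). C. elegans daf-2 dauer, D. dipsaci and M. hapla J2 mobility at day 5, 20 °C, and P. penetrans mobility at day 5, 20 °C, each relative to DMSO controls. M. hapla egg hatching at day 12, 25 °C, relative to the mean of 8 DMSO wells on the same plate.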
row,SMILES,proportion of mobile C. elegans dauer larvae
1,CC(C)NC(=O)N1CC(=O)N(c2cc(Cl)cc(Cl)c2)C1=O [iprodione],1 (inactive)
2,CNC(=O)O/N=C(\SC)C(=O)N(C)C [oxamyl],1 (inactive)
3,O=C(NCCc1ncc(C(F)(F)F)cc1Cl)c1ccccc1C(F)(F)F [fluopyram],0 (active)
4,CC[C@H](C)[C@H]1O[C@]2(C=C[C@@H]1C)C[C@@H]1C[C@@H](C/C=C(\C)[C@@H](O[C@H]3C[C@H](OC)[C@@H](O[C@H]4C[C@H](OC)[C@@H](O)[C@H](C)O4)[C@H](C)O3)[C@@H](C)/C=C/C=C3\CO[C@@H]4[C@H](O)C(C)=C[C@@H](C(=O)O1)[C@]34O)O2.CO[C@H]1C[C@H](O[C@H]2[C@H](C)O[C@@H](O[C@@H]3/C(C)=C/C[C@@H]4C[C@@H](C[C@]5(C=C[C@H](C)[C@@H](C(C)C)O5)O4)OC(=O)[C@@H]4C=C(C)[C@@H](O)[C@H]5OC/C(=C\C=C\[C@@H]3C)[C@]54O)C[C@@H]2OC)O[C@@H](C)[C@@H]1O [abamectin],0.242 (active)
